In PubChem BioAssay (NCATS):
Results filed as inconclusive are left out. A number with no mark means an inactive call. Activity calls are given as the source filed them. Calls come from the whole dose curve; as a rule, active = well fitted inhibition curve with a large enough effect; inconclusive = small, poorly fitted or top-dose-only effect; inactive = no such curve, though single readings can be large or run the other way.
% is set by controls: 0 for no effect and ±100 for the full control effect; potency is the fitted concentration of half-maximal effect.

The compounds below were run against N-terminal Xaa-Pro-Lys N-methyltransferase 1 (Homo sapiens) (UniProt Q9BV86) (assay: qHTS Assay for Inhibitors of N-terminal methyltransferase 1 (NTMT1): LOPAC validation of the NTMT1 SAHH-coupled ThioGlo3 Assay (AID 1347143; note: nearly all actives have a fitted effect of over 70% in size)). Conditions: recombinant NTMT1, SAHH-coupled ThioGlo3 fluorescence; series mostly up to 114 µM; activity change, negative = inhibition: at the top concentration.
N-terminal Xaa-Pro-Lys N-methyltransferase 1 (Homo sapiens), sequence (Q9BV86 whole entry, looked up): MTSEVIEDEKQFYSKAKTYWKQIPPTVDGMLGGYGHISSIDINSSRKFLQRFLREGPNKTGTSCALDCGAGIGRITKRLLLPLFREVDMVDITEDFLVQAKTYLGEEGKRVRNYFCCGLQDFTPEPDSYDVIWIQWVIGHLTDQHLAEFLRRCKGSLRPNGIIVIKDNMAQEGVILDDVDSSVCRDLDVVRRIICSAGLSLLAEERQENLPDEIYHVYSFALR
Procedure, shortened: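 Fluorescence read-out (excitation 340nm, emission 450nm) of SAH-derived thiol, measured via SAHH coupling and ThioGlo3, taken immediately and after a 30 min room-temperature reaction, then normalized to the background read. Enzyme: NTMT1 at 125nM; cofactor SAM 100uM in the added reagent.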
For `CC12NC(Cc3ccccc31)c1ccccc12` (stereo unspecified), the “activity change, negative = inhibition” value was -18.9%. In the case of `CCCN1CCc2cc(O)cc3c2[C@H]1Cc1ccc(O)c(O)c1-3`, the Potency is reported as 35.5 µM (active). For `CN1C2CCC1CC(OC(c1ccccc1)c1ccccc1N)C2` (stereo unspecified), the “activity change, negative = inhibition” value was -11.8%. For `O=C1C=CC(=O)C=C1`, the “activity change, negative = inhibition” value was -13.1%. In the case of `Clc1cc(I)cc(Cl)c1NC1=NCCN1`, the “activity change, negative = inhibition” value is reported as -16.6%. In the case of `CP(=O)(O)C1=CCNCC1`, the “activity change, negative = inhibition” value is reported as -11.3%. `C[N+]1(C)CCN(c2ccccc2)CC1` was tested, and the Potency was 28.2 µM (active). `Nc1cc2c(ncn2CCOCP(=O)(O)O)c(=O)[nH]1` was tested, and the “activity change, negative = inhibition” value was -26.6%. `CN1CCc2cccc(Cl)c2CC1` was tested, and the “activity change, negative = inhibition” value was -8.45%. With `CC1OC1P(=O)(O)O` (stereo unspecified) the “activity change, negative = inhibition” value was -2.96%. In the case of `NCC(O)c1cc(O)c(O)cc1F` (stereo unspecified), the Potency is reported as 56.2 µM (active). With `CNc1ccc2oc(C[C@H]3O[C@@]4(CC[C@H]3C)O[C@H]([C@H](C)C(=O)c3ccc[nH]3)[C@H](C)C[C@H]4C)nc2c1C(=O)O` the Potency was 56.2 µM (active). In the case of `O=P(O)(O)C(Cl)(Cl)P(=O)(O)O`, the “activity change, negative = inhibition” value is reported as -10.5%. For `CCCN1CCc2cccc3c2[C@H]1Cc1ccc(O)c(O)c1-3`, the Potency was 15.8 µM (active). For `N#C/C(=C/c1ccc(O)c(O)c1)C(N)=S`, the Potency was 44.7 µM (active). With `CN(C(=O)Cc1ccc(Cl)c(Cl)c1)C(CN1CCCC1)c1cccc(OCC(=O)O)c1` (stereo unspecified) the “activity change, negative = inhibition” value was -20.8%. For `C[C@H](N)CN1CCc2ccc(Br)cc21`, the “activity change, negative = inhibition” value was -28.6%. With `O=S1(=O)N(CCN2CC=C(c3c[nH]c4cc(F)ccc34)CC2)c2cccc3c2N1CCC3` the Potency was 50.1 µM (active). For `NC(CCCCCP(=O)(O)O)C(=O)O` (stereo unspecified), the “activity change, negative = inhibition” value was -7.93%. `NNC(N)=O` was tested, and the “activity change, negative = inhibition” value was -24.2%. With `Cc1sc2ccccc2c1CC1=NCCN1` the Potency was 79.4 µM (active). For `N[C@@]1(C(=O)O)CC[C@@H](C(=O)O)C1`, the “activity change, negative = inhibition” value was -15.2%. With `CCCC[N+]1(C)C2CC(OC(=O)[C@H](CO)c3ccccc3)CC1C1OC12` (stereo partly specified) the “activity change, negative = inhibition” value was -19.4%. For `C[N+]1(C)CCC(OC(=O)C(c2ccccc2)c2ccccc2)CC1`, the Potency was 63.1 µM (active). `c1ccc2cc(CC3=NCCN3)ccc2c1` was tested, and the “activity change, negative = inhibition” value was -17.8%. For `NC(N)=NOCC[C@H](N)C(=O)O`, the “activity change, negative = inhibition” value was -19.5%. In the case of `CCNC(=O)[C@H]1O[C@@H](n2cnc3c(N)ncnc32)[C@H](O)C1O` (stereo partly specified), the “activity change, negative = inhibition” value is reported as -10.7%. `C=CCN1C[C@@H](C)N([C@H](c2ccc(C(=O)N(CC)CC)cc2)c2cccc(OC)c2)C[C@@H]1C` was tested, and the “activity change, negative = inhibition” value was -11.9%. `NC(=O)c1cc(N2CC2)c([N+](=O)[O-])cc1[N+](=O)[O-]` was tested, and the “activity change, negative = inhibition” value was -25.6%. `NC(C(=O)O)c1cc(=O)[nH]o1` (stereo unspecified) was tested, and the “activity change, negative = inhibition” value was -2.04%. `NC(Cc1cc(O)c(O)cc1O)C(=O)O` (stereo unspecified) was tested, and the Potency was 44.7 µM (active).
